DT40 TDP1 CPT: qHTS for Inhibitors of human tyrosyl-DNA phosphodiesterase 1 (TDP1): qHTS in cells in presence of CPT | AID 686979, 2013 | chicken DT40 Tdp1-/-;hTDP1 cells + 20 nM CPT, ATP luminescence, 48 h | Potency, µM (titrated, usually from 46.2 µM), inactives show at the top dose activity change, negative = growth inhibition, actives largely listed as inhibitors | 420,000 tested, 12% active; further: potency means the concentration at half of the fitted maximal effect; on the % scale 0 is the no-effect control and ±100 the full control effect; nearly all actives have a fitted effect of over 55% in size
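Chicken DT40 Tdp1-/- cells complemented with human TDP1, 400 cells/well, exposed to compounds plus 20 nM camptothecin for at least 48 h at 37 C; viability read as ATP content by CellTiter-Glo luminescence.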
TGFb inhibitor: qHTS for Inhibitors of TGF-b | HepG2 CAGA-GFP TGF-b/SMAD3 reporter, GFP fluorescence, 18 h; TGF-beta stimulated, 500 pg/mL final | Potency, µM (series often up to 46.1 µM), for the others: at the top dose activity, negative = inhibition, usual class: inhibitors | 410,000 tested, 1.2% active | AID 588855, 2011; further: potency means the concentration at half of the fitted maximal effect; on the % scale 0 is the no-effect control and ±100 the full control effect; nearly all actives have a fitted effect of over 65% in size
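Inhibition of TGF-beta-driven CAGA-GFP reporter expression in HEPG2 cells is measured by cellular GFP fluorescence after 18 h stimulation with 500 pg/mL recombinant TGF-beta in 1% FBS medium at 37 degrees C.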
TDP1 inh: qHTS Assay for Inhibitors of Tyrosyl-DNA Phosphodiesterase (TDP1). Potency, µM (top dose mostly 130 µM), for the others: top-dose activity change, negative = inhibition, actives largely listed as inhibitors. 350,000 tested, 0.28% active. Tyrosyl-DNA phosphodiesterase 1 (Homo sapiens), Q9NUW8. recombinant TDP1, AlphaScreen DNA substrate cleavage; further: potency means the concentration at half of the fitted maximal effect; on the % scale 0 is the no-effect control and ±100 the full control effect; nearly all actives have a fitted effect of over 40% in size
Target sequence (Q9NUW8 whole entry, looked up): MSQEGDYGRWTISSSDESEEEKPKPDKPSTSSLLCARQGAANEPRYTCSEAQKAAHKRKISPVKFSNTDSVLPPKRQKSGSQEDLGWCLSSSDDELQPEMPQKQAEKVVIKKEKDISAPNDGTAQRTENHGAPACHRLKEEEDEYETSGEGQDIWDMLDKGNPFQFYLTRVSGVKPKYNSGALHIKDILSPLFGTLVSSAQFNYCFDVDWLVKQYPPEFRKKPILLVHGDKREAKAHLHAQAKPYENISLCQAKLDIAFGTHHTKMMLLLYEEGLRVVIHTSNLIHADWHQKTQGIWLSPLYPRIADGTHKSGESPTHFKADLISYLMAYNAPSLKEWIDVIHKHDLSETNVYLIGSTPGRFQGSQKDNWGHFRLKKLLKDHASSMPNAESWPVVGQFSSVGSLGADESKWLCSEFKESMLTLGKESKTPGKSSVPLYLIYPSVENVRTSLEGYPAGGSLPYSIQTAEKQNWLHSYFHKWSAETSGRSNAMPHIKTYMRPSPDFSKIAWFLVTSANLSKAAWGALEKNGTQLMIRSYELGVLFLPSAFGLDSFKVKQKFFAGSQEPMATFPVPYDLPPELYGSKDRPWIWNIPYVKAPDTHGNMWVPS
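Tdp1 1 nM final; 15 min RT w/ cpd; substrate 15 nM, 5 min; beads 10 ug/ml, 10 min; AlphaScreen read. Neg ctrl: no enzyme.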
DT40 TDP1 no CPT: qHTS for Inhibitors of human tyrosyl-DNA phosphodiesterase 1 (TDP1): qHTS in cells in absence of CPT; 420,000 tested, 15% active; DT40 Tdp1-/- hTDP1 cells, no CPT, ATP luminescence, 48 h; Potency, µM (highest dose often 46.2 µM), inactives show at the top dose activity change, negative = growth inhibition, actives largely listed as inhibitors; AID 686978, 2013; further: potency means the concentration at half of the fitted maximal effect; on the % scale 0 is the no-effect control and ±100 the full control effect; nearly all actives have a fitted effect of over 55% in size
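Growth of hTDP1-complemented DT40 Tdp1-knockout cells is measured by ATP luminescence after at least 48 hr compound exposure at 37 °C, with DMSO substituting for the 20 nM CPT used in the parallel screen.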
IL-1B inflam inh: qHTS for Inhibitors of Inflammasome Signaling: IL-1-beta AlphaLISA Primary Screen; activity change, % at 57.5 µM; AID 743279, 2014; THP-1 LPS/ATP IL-1B secretion, AlphaLISA, 16 h; hits give low values; 360,000 tested, 4.7% active; in the data active means activity change below about -50%; inconclusive means mostly about -30% to -49%; further: on the % scale 0 is the no-effect control and ±100 the full control effect
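THP-1 cells pretreated 1 hr with compounds (up to 57.5 uM final), then stimulated with LPS (250 ng/mL final) plus ATP (1.25 mM final); secreted IL-1B measured by AlphaLISA after 16 hr, decreased signal indicating inhibition.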
HepG2 viability: qHTS for Inhibitors of TGF-b: Cytotox Counterscreen; HepG2 CAGA-GFP viability, ATP luminescence, 18 h; Potency, µM (doses to about 46.1 µM), without a hit: at the highest dose activity change, negative = cytotoxicity, hits mostly cytotoxic; 410,000 tested, 0.76% active; further: potency means the concentration at half of the fitted maximal effect
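CellTiter-Glo luminescence gave cytotoxicity after 18 hours at 37 degrees C. The cells were HepG2 CAGA-GFP in 1% FBS DMEM, stimulated with 500 pg/mL TGF-beta after compound addition. %Activity was normalised to no-cell wells (complete cell-killing) and DMSO (no toxicity), and curves were fitted and classified.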
Starred values were filed as active, the others as inactive; [ ] = another dose, or the depositor's remark. This is a sample that favours compounds with a hit; in the whole collection about 18% have one here. Unless noted, the call rests on the fitted dose curve; in most records, active means well fitted curve in the direction sought with a large enough effect; inconclusive means small, poorly fitted or top-dose-only effect, or another doubt; inactive means no such curve, though single readings can be large; an effect the other way counts as inactive or inconclusive.

Results for CSc1nccc(-c2nn(-c3ccc(C)cc3)ccc2=O)n1 ?
DT40 TDP1 CPT: 7.3µM*; TGFb inhibitor: 11%; TDP1 inh: 5%; DT40 TDP1 no CPT: 5.8µM*; IL-1B inflam inh: 146; HepG2 viability: 1%

What do the screens show for `CCN1C(=O)C(=O)c2cc(C)ccc21`?
DT40 TDP1 CPT: 4.6µM*; TGFb inhibitor: -1%; TDP1 inh: 0%; DT40 TDP1 no CPT: 5.8µM*; IL-1B inflam inh: 74; HepG2 viability: 1%

Results for COCCCn1c(=O)c2ccccc2n(Cc2cc(C(=O)OC)ccc2OC)c1=O ?
DT40 TDP1 CPT: -24%; TGFb inhibitor: 4%; TDP1 inh: 3%; DT40 TDP1 no CPT: -22%; IL-1B inflam inh: 0; HepG2 viability: -2%

How did COc1cc(OC)cc(-c2nnc(NC(=O)Cc3ccc(F)cc3)o2)c1 do in these assays?
DT40 TDP1 CPT: 1.5µM*; TGFb inhibitor: 3%; TDP1 inh: 3%; DT40 TDP1 no CPT: 2.6µM*; IL-1B inflam inh: 13; HepG2 viability: -4%

What do the screens show for `Clc1ccc(Nc2nc(-c3ccncc3)cs2)cc1`?
DT40 TDP1 CPT: -20%; TGFb inhibitor: 0%; DT40 TDP1 no CPT: 4%; IL-1B inflam inh: -13; HepG2 viability: -20%

Results for Cc1oc2ccc(O)c(CN3CCN(C)CC3)c2c1C(=O)Nc1cccc(C(F)(F)F)c1 ?
DT40 TDP1 CPT: 15µM*; TGFb inhibitor: -13%; TDP1 inh: 0%; DT40 TDP1 no CPT: inconclusive; HepG2 viability: -35%

What do the screens show for `COc1ccc2cc(S(=O)(=O)N3CCCC3)ccc2c1`?
DT40 TDP1 CPT: -4%; TGFb inhibitor: 10%; TDP1 inh: 5%; DT40 TDP1 no CPT: inconclusive; IL-1B inflam inh: -13; HepG2 viability: -6%

What do the screens show for `COc1ccc2cc(C(c3nnnn3CC3CCCO3)N3CCOCC3)c(=O)[nH]c2c1` (stereo not given)?
DT40 TDP1 CPT: -7%; TGFb inhibitor: 16%; TDP1 inh: 1%; DT40 TDP1 no CPT: -16%; IL-1B inflam inh: 4; HepG2 viability: -14%

How did CCc1nc2c(OCc3ccc(F)cc3)cccn2c1N(C)C(=O)COc1ccccc1 do in these assays?
DT40 TDP1 CPT: 21µM*; TGFb inhibitor: inconclusive; DT40 TDP1 no CPT: inconclusive; IL-1B inflam inh: 0; HepG2 viability: -31%

Results for Cc1cc(-c2nnc3n2N=C(c2ccccc2Br)CS3)n[nH]1 ?
DT40 TDP1 CPT: 7%; TGFb inhibitor: -16%; TDP1 inh: 7%; DT40 TDP1 no CPT: inconclusive; HepG2 viability: -15%

How did COc1ccc(-c2cccc(NS(=O)(=O)c3cccc([N+](=O)[O-])c3)c2)nn1 do in these assays?
DT40 TDP1 CPT: inconclusive; TGFb inhibitor: 4%; TDP1 inh: 6%; DT40 TDP1 no CPT: 26µM*; IL-1B inflam inh: 10; HepG2 viability: -2%

Results for CC(C(=O)Nc1ccccc1-c1ccccc1)N1CCCCC1 (stereo not given) ?
DT40 TDP1 CPT: -5%; TGFb inhibitor: -2%; TDP1 inh: -7%; DT40 TDP1 no CPT: inconclusive; IL-1B inflam inh: 25; HepG2 viability: 5%

What do the screens show for `CN(CC1CCCO1)S(=O)(=O)c1ccc(C(=O)Nc2nc(-c3ccccn3)cs2)cc1` (stereo not given)?
DT40 TDP1 CPT: 1.5µM*; TGFb inhibitor: inconclusive; TDP1 inh: 8%; DT40 TDP1 no CPT: 1.8µM*; IL-1B inflam inh: 140; HepG2 viability: -16%

How did CCC(CC)C(=O)Nc1ccc(S(=O)(=O)N2CCC(c3nc4ccccc4s3)CC2)cc1 do in these assays?
DT40 TDP1 CPT: 6%; TGFb inhibitor: -2%; TDP1 inh: 3%; DT40 TDP1 no CPT: -21%; HepG2 viability: 0%

How did CCN(CC)C(=O)CSc1nc2c(sc(=S)n2-c2ccccc2)c(=O)n1-c1ccc(OC)cc1OC do in these assays?
DT40 TDP1 CPT: inconclusive; TGFb inhibitor: -13%; DT40 TDP1 no CPT: inconclusive; IL-1B inflam inh: -17; HepG2 viability: -5%

Results for Cc1cccc(-n2ncc3c(Nc4c(C)cc(C)cc4C)ncnc32)c1 ?
DT40 TDP1 CPT: 3.3µM*; TGFb inhibitor: inconclusive; TDP1 inh: -2%; DT40 TDP1 no CPT: 4.6µM*; HepG2 viability: -3%

What do the screens show for `N#Cc1ccc(/C=C/C(=O)c2ccc3c(c2)OCO3)cc1`?
DT40 TDP1 CPT: 16µM*; TGFb inhibitor: -6%; TDP1 inh: 0%; DT40 TDP1 no CPT: 23µM*; IL-1B inflam inh: -69*; HepG2 viability: -1%

What do the screens show for `O=[N+]([O-])c1ccc(NCCc2ccccc2)c(Br)c1`?
DT40 TDP1 CPT: -5%; TGFb inhibitor: -2%; DT40 TDP1 no CPT: inconclusive; IL-1B inflam inh: 24; HepG2 viability: -14%

How did CC(=O)c1ccc(NS(=O)(=O)c2ccc3[nH]c4c(c3c2)CCCC4)cc1 do in these assays?
DT40 TDP1 CPT: -4%; TGFb inhibitor: inconclusive; TDP1 inh: 10%; DT40 TDP1 no CPT: -26%; HepG2 viability: -21%

What do the screens show for `COc1cc(NC(=O)c2csc(-c3ccncc3)n2)cc(C(=O)Nc2cccc(C(F)(F)F)c2)c1`?
DT40 TDP1 CPT: 8.2µM*; TGFb inhibitor: inconclusive; TDP1 inh: 6%; DT40 TDP1 no CPT: 4.6µM*; IL-1B inflam inh: -15; HepG2 viability: -18%

What do the screens show for `COc1ccc(-c2oc(=O)c3cc(OC)c(OC)cc3c2C#CCCO)cc1`?
DT40 TDP1 CPT: inconclusive; TGFb inhibitor: -20%; TDP1 inh: 1%; DT40 TDP1 no CPT: 21µM*; IL-1B inflam inh: 0; HepG2 viability: -13%

What do the screens show for `COc1ccc(CN2CCC(C(=O)Nc3ccc(Oc4cccnc4)cc3)CC2)c(C)c1C`?
DT40 TDP1 CPT: inconclusive; TGFb inhibitor: 41%; TDP1 inh: 4%; DT40 TDP1 no CPT: 2.9µM*; IL-1B inflam inh: 16; HepG2 viability: 0%

What do the screens show for `COc1ccc2c(c1OC)C(=O)N1N=C(c3ccc(-c4ccccc4)cc3)CC21` (stereo not given)?
DT40 TDP1 CPT: -16%; TGFb inhibitor: -1%; TDP1 inh: 1%; DT40 TDP1 no CPT: inconclusive; IL-1B inflam inh: -3; HepG2 viability: 4%

How did Cc1ccc(NS(=O)(=O)c2cc3c4c(cccc4c2)C(=O)NC3=O)cc1 do in these assays?
DT40 TDP1 CPT: inconclusive; TGFb inhibitor: 0%; TDP1 inh: -1%; DT40 TDP1 no CPT: 9.2µM*; IL-1B inflam inh: 14; HepG2 viability: -34%

Assay outcomes as filed in PubChem.
